Measured values as given in PubChem BioAssay AID1159580 (chemical genetic matrix, 2015).
Out of some 5,500 compounds screened, about 2,000 (36%) were called active. Not shown: some 18% with an inconclusive outcome. The list shows a part of the results. A number with no mark means an inactive call. No stated cut-off is given here; in the data, active means normalized growth mostly below about 0.91 (no sharp cut-off); inconclusive means no clear call, values can overlap the other calls; inactive means mostly above about 0.92.

Test: chemical genetic growth profiling, strain panel (AID 1159580);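 further: tested at 20 µM; growth read once vehicle control cultures reached saturation at 30 °C; 1 = growth at the plate median or of vehicle wells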
Details: S. cerevisiae deletion strains, growth OD

**Q.** What does the source list for `COc1ccc(-c2oc3ccccc3c(=O)c2O)cc1OC`?
**A.** normalized growth (locus YAL021C, strain ccr4, stronger effect = lower value): 0.164 (active); normalized growth (locus YAL026C, strain drs2, stronger effect = lower value): 0.512 (active); normalized growth (locus YAL030W, strain snc1, stronger effect = lower value): 0.739 (active); normalized growth (locus YBL061C, strain skt5, stronger effect = lower value): 0.631 (active); normalized growth (locus YBR009C, strain hhf1, stronger effect = lower value): 0.639 (active); normalized growth (locus YBR023C, strain chs3, stronger effect = lower value): 0.587 (active); normalized growth (locus YBR171W, strain sec66, stronger effect = lower value): 0.848 (active); normalized growth (locus YBR231C, strain swc5, stronger effect = lower value): 0.509 (active); normalized growth (locus YBR279W, strain paf1, stronger effect = lower value): 0.697 (active); normalized growth (locus YCL011C, strain gbp2, stronger effect = lower value): 0.617 (active); normalized growth (locus YCL016C, strain dcc1, stronger effect = lower value): 0.782 (active); normalized growth (locus YCL061C, strain MRC1, stronger effect = lower value): 0.753 (active); normalized growth (locus YCL069W, strain vba3, stronger effect = lower value): 0.762 (active); normalized growth (locus YCR088W, strain abp1, stronger effect = lower value): 0.865 (active); normalized growth (locus YDL005C, strain med2, stronger effect = lower value): 0.915; normalized growth (locus YDL040C, strain nat1, stronger effect = lower value): 0.902 (active); normalized growth (locus YDR001C, strain nth1, stronger effect = lower value): 0.914 (active); normalized growth (locus YDR069C, strain doa4, stronger effect = lower value): 0.175 (active); normalized growth (locus YDR137W, strain rgp1, stronger effect = lower value): 0.505 (active); normalized growth (locus YDR159W, strain sac3, stronger effect = lower value): 0.748 (active); normalized growth (locus YDR195W, strain ref2): 0.809 (active); normalized growth (locus YDR297W, strain sur2, stronger effect = lower value): 0.557 (active); normalized growth (locus YDR334W, strain swr1, stronger effect = lower value): 0.524 (active); normalized growth (locus YDR335W, strain msn5, stronger effect = lower value): 0.683 (active); normalized growth (locus YDR392W, strain spt3, stronger effect = lower value): 0.553 (active); normalized growth (locus YEL003W, strain gim4, stronger effect = lower value): 0.6 (active); normalized growth (locus YEL037C, strain rad23, stronger effect = lower value): 0.692 (active); normalized growth (locus YEL061C, strain CIN8 (second series), stronger effect = lower value): 0.882 (active); normalized growth (locus YER015W, strain faa2, stronger effect = lower value): 0.4 (active); normalized growth (locus YER016W, strain bim1, stronger effect = lower value): 0.826 (active); normalized growth (locus YER111C, strain swi4, stronger effect = lower value): 0.696 (active); normalized growth (locus YER155C, strain BEM2 (second series), stronger effect = lower value): 0.687 (active); normalized growth (locus YFR010W, strain ubp6, stronger effect = lower value): 0.633 (active); normalized growth (locus YGL167C, strain pmr1, stronger effect = lower value): 0.742 (active); normalized growth (locus YGL173C, strain kem1, stronger effect = lower value): 0.37 (active); normalized growth (locus YGL227W, strain vid30, stronger effect = lower value): 0.949; normalized growth (locus YGL240W, strain doc1, stronger effect = lower value): 0.772 (active); normalized growth (locus YGL253W, strain hxk2, stronger effect = lower value): 0.544 (active); normalized growth (locus YHR013C, strain ard1, stronger effect = lower value): 0.466 (active); normalized growth (locus YHR027C, strain rpn1, stronger effect = lower value): 0.315 (active); normalized growth (locus YHR030C, strain SLT2, stronger effect = lower value): 1.01; normalized growth (locus YHR079C, strain IRE1, stronger effect = lower value): 0.983; normalized growth (locus YHR142W, strain chs7, stronger effect = lower value): 0.533 (active); normalized growth (locus YJL092W, strain hpr5, stronger effect = lower value): 0.812 (active); normalized growth (locus YJL095W, strain BCK1 (second series), stronger effect = lower value): 0.548 (active); normalized growth (locus YJL095W, strain BCK1, stronger effect = lower value): 0.962; normalized growth (locus YJL115W, strain asf1, stronger effect = lower value): 0.901 (active); normalized growth (locus YJL129C, strain trk1, stronger effect = lower value): 0.721 (active); normalized growth (locus YJL154C, strain vps35, stronger effect = lower value): 0.809 (active); normalized growth (locus YJL164C, strain tpk1, stronger effect = lower value): 0.497 (active); normalized growth (locus YJL166W, strain qcr8, stronger effect = lower value): 0.527 (active); normalized growth (locus YJL187C, strain SWE1, stronger effect = lower value): 0.635 (active); normalized growth (locus YJR066W, strain TOR1, stronger effect = lower value): 0.948; normalized growth (locus YKL160W, strain elf1, stronger effect = lower value): 0.766 (active); normalized growth (locus YKR026C, strain gcn3, stronger effect = lower value): 0.915 (active); normalized growth (locus YKR091W, strain srl3, stronger effect = lower value): 0.875 (active); normalized growth (locus YLL001W, strain dnm1, stronger effect = lower value): 0.692 (active); normalized growth (locus YLL026W, stronger effect = lower value): 0.798 (active); normalized growth (locus YLL041C, strain sdh2, stronger effect = lower value): 0.85 (active); normalized growth (locus YLR027C, strain aat2, stronger effect = lower value): 0.673 (active); normalized growth (locus YLR113W, strain HOG1, stronger effect = lower value): 0.957; normalized growth (locus YLR221C, strain rsa3, stronger effect = lower value): 0.644 (active); normalized growth (locus YLR258W, strain gsy2, stronger effect = lower value): 0.733 (active); normalized growth (locus YLR262C, strain YPT6 (second series), stronger effect = lower value): 0.371 (active); normalized growth (locus YLR320W, strain mms22, stronger effect = lower value): 0.537 (active); normalized growth (locus YLR342W, strain FKS1, stronger effect = lower value): 0.61 (active); normalized growth (locus YLR357W, strain rsc2, stronger effect = lower value): 0.626 (active); normalized growth (locus YLR370C, strain arc18, stronger effect = lower value): 0.785 (active); normalized growth (locus YLR384C, strain iki3, stronger effect = lower value): 0.76 (active); normalized growth (locus YML120C, strain ndi1, stronger effect = lower value): 0.72 (active); normalized growth (locus YMR058W, strain fet3, stronger effect = lower value): 0.113 (active); normalized growth (locus YMR125W, strain sto1, stronger effect = lower value): 0.932; normalized growth (locus YMR129W, stronger effect = lower value): 0.825 (active); normalized growth (locus YMR205C, strain PFK2, stronger effect = lower value): 0.369 (active); normalized growth (locus YMR231W, strain pep5, stronger effect = lower value): 0.555 (active); normalized growth (locus YNL071W, strain lat1, stronger effect = lower value): 0.715 (active); normalized growth (locus YNL183C, strain NPR1, stronger effect = lower value): 0.907; normalized growth (locus YNL209W, strain ssb2, stronger effect = lower value): 0.222 (active); normalized growth (locus YNL248C, strain rpa49, stronger effect = lower value): 0.783 (active); normalized growth (locus YNL322C, strain KRE1 (second series), stronger effect = lower value): 0.776 (active); normalized growth (locus YNR049C, strain mso1, stronger effect = lower value): 0.889 (active); normalized growth (locus YOR001W, strain rrp6, stronger effect = lower value): 0.678 (active); normalized growth (locus YOR070C, strain gyp1, stronger effect = lower value): 0.772 (active); normalized growth (locus YOR080W, strain dia2, stronger effect = lower value): 0.445 (active); normalized growth (locus YOR083W, strain WHI5, stronger effect = lower value): 0.617 (active); normalized growth (locus YOR106W, strain vam3, stronger effect = lower value): 0.203 (active); normalized growth (locus YOR231W, strain MKK1, stronger effect = lower value): 0.996; normalized growth (locus YOR265W, strain rbl2, stronger effect = lower value): 0.655 (active); normalized growth (locus YOR270C, strain vph1, stronger effect = lower value): 0.32 (active); normalized growth (locus YOR290C, strain snf2, stronger effect = lower value): 0.607 (active); normalized growth (locus YPL051W, strain arl3, stronger effect = lower value): 0.371 (active); normalized growth (locus YPL078C, strain atp4, stronger effect = lower value): 0.74 (active); normalized growth (locus YPL106C, strain sse1, stronger effect = lower value): 0.572 (active); normalized growth (locus YPL240C, strain hsp82, stronger effect = lower value): 0.771 (active); normalized growth (locus YPL256C, strain CLN2, stronger effect = lower value): 0.994
